# High-throughput results: PubChem BioAssay, Broad Institute
# In the library only some 3.1% were active in any assay of this set; here they are far more common.
# esBAF inh = Bmi1 luciferase reporter increase in mESCs, primary screen, esBAF inhibitor project, mouse ES cells, Bmi1 luciferase knock-in, single point | reporter increase, % at 12.5 µM | 350,000 tested, 2% active | 24 h; 100% = twice the neutral-well signal | AID 602393, 2012; in the data active means activation above about 40%; inconclusive means no clear call, values can overlap the other calls;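 further: 0% = median of the plate's neutral control wells and 100% = double that signal; a rise in the Bmi1 reporter signal indicates esBAF inhibition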
# Statin myotox sup = suppressors of statin myotoxicity in C2C12 myotubes, primary screen, cell-based, single point, plate reader; C2C12 myotubes + simvastatin, ATP luminescence, 48 h; scaled: DMSO 0, geranylgeraniol control 100; rescue of ATP level, % at 7.49 µM; 330,000 tested, 0.78% active; AID 602340, 2012;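 active means mean ATP rescue above about 67%, or every replicate alone reaching that limit, limit read from the data, passing the limit was not always enough; inconclusive means no clear call, values can overlap the other calls; inactive means mean under the limit and some replicate under it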;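 further: myotubes were challenged with 10 µM simvastatin during compound exposure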
# Wnt act = Wnt/beta-catenin pathway activators, primary screen, cell-based, plate reader, single point; Wnt/beta-catenin reporter cell assay, activator; activation, % at 9.35 µM; 300,000 tested, 1.2% active; in the data active means activation above about 30%, passing the limit was not always enough; inconclusive means no clear call, values can overlap the other calls;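 further: 0% = neutral control wells and 100% = positive control wells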
# Rtt109 Vps75 = inhibitors of C. albicans Rtt109/Vps75 HAT, primary screen, biochemical, ThioGlo CoA-SH fluorescence, plate reader. inhibition, % at 34.9 µM. 330,000 tested, 0.16% active. AID 540336, 2011. Histone acetyltransferase RTT109 (Candida albicans (strain SC5314 / ATCC MYA-2876)), …. purified Rtt109/Vps75, 4 h;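 active means inhibition of at least 50% in every replicate; inconclusive means best replicate reaches 50% inhibition but some replicates fall short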
# Target sequence (Q5AAJ8 whole entry, looked up): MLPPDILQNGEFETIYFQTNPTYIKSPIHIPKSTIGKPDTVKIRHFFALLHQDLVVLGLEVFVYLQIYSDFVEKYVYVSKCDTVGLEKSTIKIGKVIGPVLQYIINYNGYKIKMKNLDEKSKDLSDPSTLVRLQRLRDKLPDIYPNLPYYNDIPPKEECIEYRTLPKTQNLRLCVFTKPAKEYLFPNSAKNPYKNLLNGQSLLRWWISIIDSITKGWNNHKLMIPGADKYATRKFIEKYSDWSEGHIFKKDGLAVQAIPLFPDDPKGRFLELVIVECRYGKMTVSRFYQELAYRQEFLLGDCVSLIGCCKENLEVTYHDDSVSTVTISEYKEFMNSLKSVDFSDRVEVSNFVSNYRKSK
# MITF act = activators of MITF-driven TRPM1 promoter reporter, primary screen, cell-based, SK-MEL-5, luciferase, single point. AID 588334, 2011. activation, % at 12.5 µM. 300,000 tested, 0.75% active. SK-MEL-5 TRPM1-promoter luciferase, 24 h; % of positive control, neutral wells = 0;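 active means mean activation of at least 80% with every replicate also reaching 80%; inconclusive means mean reaches 80% but some replicate falls short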;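 further: 0% = neutral control wells and 100% = parthenolide positive control wells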
# * = called active by the depositor; ? = inconclusive; / = not tested or not shown.
SMILES,esBAF inh,Statin myotox sup,Wnt act,Rtt109 Vps75,MITF act
COCCN(C(=O)C1CC1)c1nnc(-c2ccc(C)cc2)s1,17,-13,26,0,30
COc1ccc(CC(=O)Nc2cccc(-c3cn4ccccc4n3)c2)cc1,/,/,6,17,39
C=CCn1cc(/C=N/Nc2nc3ccccc3[nH]2)c2ccccc21,/,/,53*,12,54
Cc1cc(C)n(CC(=O)N2c3ccccc3Sc3ccccc32)n1,-5,119*,1,7,-3
C[C@H](CO)N1C[C@H](C)[C@H](CN(C)C(=O)Nc2ccc(C(F)(F)F)cc2)OCCCC[C@H](C)Oc2ccc(NC(=O)c3ccccc3)cc2C1=O,-4,112*,/,/,/
CC1(C)C(c2ccc(Cl)cc2)=[N+]([O-])C2(CCCC/C2=N\O)N1O (configuration not stated),-2,116*,/,-2,6
O=S(c1ccc2ccccc2c1)c1cnns1 (configuration not stated),36,124*,/,-3,-25
COc1ccc(-c2csc(NC(=O)CSc3nc(SC)ns3)n2)cc1,67*,-4,3,-2,-9
O=C(O)/C=C\C(=O)Nc1ccccc1C(=O)N1CCN(c2ccc(Cl)cc2)CC1,-7,88*,0,-1,/
O=C(Nc1ccc2nc3n(c(=O)c2c1)CCCCC3)c1c(F)ccc([N+](=O)[O-])c1F,-85,204*,-1,-12,-96
COc1cc(Cl)ccc1OCc1cc(C(=O)NC(C)Cc2cnccn2)no1 (configuration not stated),67*,0,47*,0,88*
C(=N\n1cnnc1)/c1ccccc1OCCOc1ccccc1,61*,-26,3,4,36
CCC(=O)Nc1ccccc1C(=O)OCC(=O)c1ccccc1,-18,0,/,10,66
C[C@H](CO)N1C[C@H](C)[C@@H](CN(C)C(=O)c2ccccc2)OCCCC[C@H](C)Oc2ccc(NS(=O)(=O)c3ccccc3)cc2C1=O,-4,/,/,/,/
CCOC(=O)c1c(-c2ccccc2)cn2c(C)cc(C)nc12,63*,-1,23,-35,67
O=C(Cn1nnc2ccccc21)c1ccc([N+](=O)[O-])cc1,/,/,2,-2,8
CC(=O)N(C)C[C@@H]1Oc2cc(C3=CCCCC3)ccc2S(=O)(=O)N([C@H](C)CO)C[C@@H]1C,/,21,/,/,/
CCc1ccc2[nH]c(=O)c(CN(CCN3CCCC3)C(=O)NC3CCCCC3)cc2c1,2,95*,-3,19,-5
COc1ccccc1NC(=O)c1ccc(COc2ccccc2OC)o1,8,1,2,46,8
C[C@H]1CCCCO[C@H](CN(C)C(=O)Nc2ccc(F)cc2)[C@@H](C)CN([C@@H](C)CO)C(=O)c2cc(NC(=O)Cc3ccccc3)ccc2O1,3,44,/,/,/
Cc1cc(C(=O)COc2cccc([N+](=O)[O-])c2)c(C)n1C1CC1,71*,-4,-2,-4,105*
c1cncc(-c2nnc(-c3ccco3)o2)c1,18,4,/,/,25
Cc1ccc(N=Nc2c(C)[nH]n(C(N)=S)c2=O)cc1,57*,-3,19,-2,46
Cc1ccc(C(=O)OCC(=O)NCC2CCCO2)c(C)c1 (configuration not stated),/,/,0,-9,9
Cc1cc(C)nc(N/N=C/c2cccc(Cl)c2)n1,/,/,2,7,35
SMILES,esBAF inh,Statin myotox sup,Wnt act,Rtt109 Vps75,MITF act
O=C(C[C@@H]1CC[C@H]2[C@@H](COC[C@H](O)CN2C(=O)Nc2cccc(Cl)c2)O1)NCc1ccccc1F,13,-9,/,/,/
CNc1ccc(/C=C(\C#N)c2ccccn2)cc1[N+](=O)[O-],74*,1,14,0,?
Cc1ccc(C(=O)CC(=O)c2ccccc2)cc1,?,1,18,-13,/
COc1ccc(S(=O)(=O)CCC(=O)NC2CCCCC2)cc1,4,87*,-7,4,0
CSc1ccccc1NC(=O)c1cc(C)on1,4,-8,/,-9,-9
CCCCSc1nnc(-c2ccc(OC)cc2)n1C,56*,-3,/,14,47
C/C(=N/OC(=O)c1ccccc1Br)c1ccc(C)cc1,64*,1,1,-7,44
CN(c1ccccc1C(=O)N1CCCC1)S(C)(=O)=O,-10,100*,0,-6,/
Clc1ccc(C2=Nc3cc(Cl)ccc3OC2)cc1,/,/,17,-8,1
Cc1ccc(/C=N/N2CCN(Cc3ccc(Cl)cc3)CC2)o1,5,81*,/,-4,12
c1cncc(-c2csc(-c3cccnc3)n2)c1,36,-1,2,-3,25
CC(C)NC(=O)N(C)C[C@H]1Oc2c(NC(=O)C3CCOCC3)cccc2C(=O)N([C@@H](C)CO)C[C@@H]1C,1,-14,/,/,/
N#C/C(=N\Nc1ccc(Cl)c(Cl)c1)C(=O)C1CC1,/,/,39*,1,/
COC(=O)C[C@@H]1C[C@@H]2c3cc(NC(=O)CN(C)C)ccc3O[C@@H]2[C@H](CO)O1,-12,6,/,/,/
CCOc1ccc(-c2nc(CSCC(=O)NCCCN3CCCC3=O)c(C)o2)cc1,-40,2,-1,-6,-2
CCC(=O)Nc1ccc2c(c1)C(=O)N(C)C[C@@H](OC)[C@H](C)CN(C(=O)C1CCC1)[C@@H](C)CO2,-2,9,/,/,/
Cc1cccc(NC(=O)c2cc(Cl)nc3ccccc23)c1,-3,93*,-2,-4,0
CCC(NC(=O)c1cc(COc2ccc(OC)cc2Cl)on1)c1ccncc1 (configuration not stated),47*,6,19,-8,50
O=C(NC(=O)c1ccccc1)Nc1ccccc1,-50,-7,36*,-4,3
CCOC(=O)c1c(NC(=O)CSc2nnc(C)s2)sc2c1CCCCC2,/,/,0,12,-6
Cc1ccc(OCc2cc(C(=O)NCC(C)(C)N3CCOCC3)no2)cc1C,/,/,47*,3,121*
CC1CCC(=O)N(CCSc2ccccc2)CC1 (configuration not stated),-14,-2,33*,-6,87*
O=[N+]([O-])c1nn(-c2ccc3c(c2)OCCO3)n(O)c1=NCCCO,14,/,41*,-4,/
O=S(=O)(c1ccc(NC(=S)NN=Cc2ccccc2O)cc1)N1CCCCC1,/,/,67*,13,/
